Hit rate of the full screen: of about 13,000 compounds, about 3,200 (25%) showed an effect of 50% or more. This is one part of the list.

This note sets out measurements from PMC4552634, “A New Set of Chemical Starting Points with Plasmodium falciparum Transmission-Blocking Potential for Antimalarial Drug Discovery” (PLoS ONE, 2015).

The subject of this experiment is P. falciparum stage V gametocytes. Details: BacTiter-Glo ATP luminescence viability of purified stage V gametocytes in 384-well plates, per cent inhibition versus DMSO. The note with it: 48 h, 5 µM; inhibitor.
For the compound `CCCCNC(=O)[C@H](CC1CCCCC1)NC(=O)c1ccc(O)c(-c2ccc(OC)cc2)c1` [TCMDC-140803], the % Inhibition – broadly, the relative decrease from the control value, in per cent – came out at 9.095%.

For `CC(C)(Oc1c(C2CCN(CCCCNC(=O)c3ccc(-c4ccc(Cl)cc4)cc3)CC2)ccc2c1CCCC2)C(N)=O` [TCMDC-134939], the “% Inhibition” value was found to be -3.044%.

`COc1cc2nc(N3CCC(CNC(=O)c4ccc(-c5ccccc5)cc4)CC3)nc(N)c2cc1OC` [TCMDC-137787]: the “% Inhibition” value was -6.004%.

For the compound `O=C(Nc1ccc([N+](=O)[O-])cc1)c1nn(-c2ccccc2)cc1N=Cc1cccc(O)c1` [TCMDC-124108], the “% Inhibition” value was determined as -28.07%.

Regarding `COC(=O)c1ccc(N2CCN(CCCCNC(=O)c3ccc(NC(=O)c4ccc(Cl)cc4)cc3)CC2)c(OC)c1` [TCMDC-138526], the “% Inhibition” value worked out at 7.636%.

Turning to `Cl.OCCNc1nc(Nc2ccccc2)nc2ccccc12` [TCMDC-123749], the “% Inhibition” value is 91.01%.

`COc1cccc(CN2CCCC(OC(c3ccccc3)c3ccccc3)C2)c1O` (centres unmarked) [TCMDC-136385]: the “% Inhibition” value was -25.83%.

In the case of `O=C(Nc1cccc(-c2cccc(-c3nc4ccccc4[nH]3)c2)c1)c1cccnc1` [TCMDC-136928], the “% Inhibition” value was determined as 76.9%.

On to `COc1ccc2nccc([C@@H](O)CN3CCC(NC(=O)c4cc5c(F)cc(F)cc5[nH]4)CC3)c2n1` [TCMDC-134945], for which the “% Inhibition” value is listed as -17.57%.

Consider `COc1ccc(C2C(C(=O)Nc3ccccc3)=C(C)Nc3c(C(=O)Nc4ccccc4)cnn32)cc1` (centres unmarked) [TCMDC-125284], for which the “% Inhibition” value is given as -13.81%.

Take `CC(C)CNCc1cccc(-c2ccc(CN(C(=O)c3cccs3)C3CCN(Cc4ccccc4)CC3)cc2)c1` [TCMDC-140569]: the “% Inhibition” value is 103.7%.

In the case of `COC(=O)c1cccc(CNCc2ccc(-c3cccc(-c4nc5cc(C(F)(F)F)ccc5[nH]4)c3)cc2)c1.O=C(O)C(F)(F)F` [TCMDC-132947], the “% Inhibition” value stood at -37.36%.

As to `CO/C(=C\C=C\c1cc2cc(Cl)c(Cl)cc2[nH]1)C(=O)NCCCN1CCN(C2CCCCC2)CC1` [TCMDC-139296], the “% Inhibition” value turned out to be -42.38%.

As to `O=c1ccc(CNc2nc(NCCc3ccccc3)nc3ccc(Cl)cc23)c[nH]1` [TCMDC-136489], the “% Inhibition” value is reported as 35.37%.

As for `Cn1c(NCc2cc(F)cc3c2OCOC3)nc2cc(Nc3ccnc(Nc4cccc(CS(C)(=O)=O)c4)n3)ccc21` [TCMDC-134151], the “% Inhibition” value is given as -2.358%.

`CO/C(=C\C=C\c1cc2cc(Cl)c(Cl)cc2[nH]1)C(=O)NCCCN1CCN(c2cccc(CCCO)c2)CC1` [TCMDC-139412]: the “% Inhibition” value is recorded as 14.82%.

For `O=C1OC(c2ccccc2)(c2ccccc2)CN1CC1CCN(Cc2ccc(O)c(Cl)c2)CC1` [TCMDC-136312], the “% Inhibition” value is given as 3.668%.

With `O=C(Nc1ccccc1)Nc1ccc(-c2cccc(-c3nc4ccc(C(F)(F)F)cc4[nH]3)c2)cc1` [TCMDC-133153], the “% Inhibition” value is -37.9%.

Consider `COc1cc(OC)c2c(C)cc(NCCCN3CCOCC3)nc2c1` [TCMDC-125775], for which the “% Inhibition” value amounted to -9.297%.

Turning to `COc1ccc(Nc2nccc(N3CCC(NC(=O)Nc4ccc5c(c4)OCO5)C3)n2)cc1` (centres unmarked) [TCMDC-133617], the “% Inhibition” value is given as -60.34%.

With `Cc1cc(C(=O)Nc2ccc(OCc3ccccc3)cc2)on1` [TCMDC-124596], the “% Inhibition” value was 15.42%.

Consider `CN(C)CCNCc1cccc(-c2ccc3c(Nc4ccc(Oc5ccccn5)cc4)ccnc3c2)c1` [TCMDC-138493], for which the “% Inhibition” value was 98.43%.

As for `COc1ccc(C(=O)CCC(=O)N(Cc2ccc(-c3ccc(CNCCc4ccccc4)cn3)cc2)C(C)CN(C)C)cc1F` (stereo not drawn) [TCMDC-141554], the “% Inhibition” value turned out to be 109.3%.

With `CC(C)CN1CCCN(Cc2cccc(NC(=O)c3cc4ccccc4s3)c2)CC1` [TCMDC-141869], the “% Inhibition” value is -90.88%.

On to `COc1cc(Nc2nccc(-c3c(-c4cccc(NC(=O)c5c(F)cccc5F)c4)nn4ccccc34)n2)cc(OC)c1OC` [TCMDC-135668], for which the “% Inhibition” value is given as -53.25%.

For the compound `CCc1ccc(CN2CCC(C(=O)Nc3ccc(-c4nc5ccccc5[nH]4)cc3)CC2)o1` [TCMDC-124686], the “% Inhibition” value is listed as -27.59%.

For `CNC(=O)c1cnc(Nc2ccc(OCC(O)CN(C)C)cc2)nc1Nc1cccc(OC)c1` (stereo not drawn) [TCMDC-141387], the “% Inhibition” value is 95.62%.

With `CCn1c(-c2nonc2N)nc2c(-c3cccc(NC(=O)Nc4ccccc4OC)c3)ncc(OCCCN)c21` [TCMDC-136190], the “% Inhibition” value was 111.9%.

Regarding `Nc1ccc(-c2nc3ccc(Oc4ccc5nc(-c6ccc(N)cc6)[nH]c5c4)cc3[nH]2)cc1` [TCMDC-125791], the “% Inhibition” value is listed as -25%.

As for `c1cc(-c2cc3ccc(C4=NCCN4)cc3[nH]2)ccc1C1=NCCN1` [TCMDC-137748], the “% Inhibition” value is on record as 20.42%.

Take `CCCCN(Cc1cc(Cl)c(OC)c(OC)c1)c1ccc(C(O)(C(F)(F)F)C(F)(F)F)cc1` [TCMDC-135446]: the “% Inhibition” value is recorded as 54.26%.

On to `O=C(Nc1ccccc1Cl)N(Cc1cc(Cl)cc(Cl)c1)CC(O)COc1ccc(Cl)c(F)c1` (stereo not drawn) [TCMDC-141477], for which the “% Inhibition” value is given as 10.95%.

Turning to `O=C(NC1CCN(CC2(c3ccccc3)CCCC2)CC1)c1[nH]ncc1Cl` [TCMDC-124836], the “% Inhibition” value is on record as 56.38%.

Take `COc1ccccc1CNC(=O)C(=O)Nc1c(-c2ccccc2)[nH]c2ccccc12` [TCMDC-124999]: the “% Inhibition” value came out at -88.11%.

In the case of `Nc1nc(N)c2c(ccc3[nH]c(-c4ccccc4Cl)nc32)n1` [TCMDC-137840], the “% Inhibition” value was 117.2%.

As to `FC(F)(F)c1ccc2[nH]c(-c3cccc(-c4cccc(CNCC5CCCO5)c4)c3)nc2c1.O=C(O)C(F)(F)F` (stereo not drawn) [TCMDC-133102], the “% Inhibition” value is listed as -56.01%.

Turning to `O=C(Nc1ccc(N2CCC(Nc3ccccn3)CC2)cc1)c1cnc(Cl)c(Cl)c1` [TCMDC-134629], the “% Inhibition” value is reported as 28.05%.

Take `COc1ccc(N(C)Cc2cnc3nc(N)nc(N)c3n2)cc1` [TCMDC-137682]: the “% Inhibition” value is listed as 5.189%.

As to `Cc1cc(-c2cccc(CNC3CCN(C)CC3)c2)ccc1S(=O)(=O)NC1CCC1` [TCMDC-132380], the “% Inhibition” value was 72.06%.

`CS(=O)(=O)c1cccc(-c2cnc(N)c3cc(-c4cccc(F)c4)ccc23)c1` [TCMDC-134493]: the “% Inhibition” value is recorded as 8.942%.

On to `Cc1cccc2nc(-c3ccc(-c4cccc(CN5CCN(c6ccc(C#N)cn6)CC5)c4)s3)[nH]c12.O=C(O)C(F)(F)F` [TCMDC-133111], for which the “% Inhibition” value came out at -25.75%.

`O=C(C=Cc1cn(-c2ccccc2)nc1-c1cccs1)N1CCN(c2ccncc2)CC1` [TCMDC-125063]: the “% Inhibition” value was 51.82%.

As for `COc1cc(C)nc2ccc(NC(=O)c3cc(C(F)(F)F)cc(C(F)(F)F)c3)cc12` [TCMDC-139381], the “% Inhibition” value is on record as -62.94%.

For the compound `C(=N\Nc1nccc2sc(-c3cccnc3)cc12)/c1cccnc1` [TCMDC-135297], the “% Inhibition” value is -1.822%.

As for `Cc1nn(-c2ccccc2)nc1C(=O)NC1CCN(CCNC(=O)c2ccc(Cl)c(Cl)c2)CC1` [TCMDC-141951], the “% Inhibition” value is reported as 7.25%.

As to `CN(C)CCOc1ccc(NC(=O)Nc2ccnc3c(Br)cccc23)cc1Cl` [TCMDC-140325], the “% Inhibition” value was found to be 18.67%.

As to `CCNc1cc(C)nc(Nc2ccc(NC(=O)c3ccc(OC)c(OC)c3)cc2)n1` [TCMDC-124987], the “% Inhibition” value stood at 8.373%.
